# Test results: PubChem BioAssay (EPA / NIEHS)
# Inconclusive results are not listed. Active and inactive are the calls of the source. Rule for the calls, unless noted: active = hit-call score of the fitted dose curve at least 0.9, where 1 is the maximum; inactive = score below 0.9.
# What was measured:
# [1] = ATG_PBREM_CIS: Attagene CIS-FACTORIAL HepG2 Assay for human Phenobarbital-responsive Enhancer Module (PBREM) (AID 2282955); details: HepG2 PBREM cis-reporter, Attagene multiplexed transcription; actives raise or lower the signal
# Procedure, shortened: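 Multiplexed cis-reporter readout in human hepatoma HepG2 cells; PBREM-regulated transcript quantified after 24 h exposure by fluorescent RT-PCR fragment analysis. Signal changes up or down fitted relative to DMSO.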
# [2] = molecular target: Paired box protein Pax-6 (Homo sapiens) (UniProt P26367); experiment: ATG_Pax6_CIS: Attagene CIS-FACTORIAL HepG2 Assay for human Paired Box 6 (PAX6) (AID 2282956); details: HepG2 CIS-FACTORIAL PAX6 reporter transcription, RNA readout; actives raise or lower the signal
# Sequence of Paired box protein Pax-6 (Homo sapiens) (P26367 whole entry, looked up): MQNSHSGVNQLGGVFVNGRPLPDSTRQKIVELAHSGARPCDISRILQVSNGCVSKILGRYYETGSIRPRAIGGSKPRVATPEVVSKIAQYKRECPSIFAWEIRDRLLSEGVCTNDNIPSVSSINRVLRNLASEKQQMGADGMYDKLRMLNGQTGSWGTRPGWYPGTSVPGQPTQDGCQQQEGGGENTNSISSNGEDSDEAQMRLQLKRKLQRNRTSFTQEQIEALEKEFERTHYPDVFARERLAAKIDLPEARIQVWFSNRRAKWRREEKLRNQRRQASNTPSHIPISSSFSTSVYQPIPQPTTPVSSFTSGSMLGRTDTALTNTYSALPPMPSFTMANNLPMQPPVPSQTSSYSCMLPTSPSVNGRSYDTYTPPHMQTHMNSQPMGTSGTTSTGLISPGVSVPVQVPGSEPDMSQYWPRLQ
# Procedure, shortened: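 After twenty-four hours of chemical exposure, transfected HepG2 cells are harvested for RNA. Cis-promoter reporter transcripts are amplified, fluorescently labelled and sized by capillary electrophoresis, with gain and loss of signal scored against DMSO.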
# [3] = ATG_PXRE_CIS: Attagene CIS-FACTORIAL HepG2 Assay for human Pregnane X Receptor Element (PXRE) (AID 2282957); details: HepG2 Attagene CIS-FACTORIAL PXRE reporter, mRNA; actives raise or lower the signal
# Procedure, shortened: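 HepG2 cells transiently transfected with cis-element-driven multiplexed reporter units; after 24 h chemical exposure, reporter mRNA measured by RT-PCR, 6-FAM labelling, HpaI digestion and capillary electrophoresis. Bidirectional fitting relative to DMSO.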
# [4] = ATG_RORE_CIS: Attagene CIS-FACTORIAL HepG2 Assay for human RAR-related Orphan Receptor Element (RORE) (AID 2282959); details: HepG2 Attagene cis-factorial RORE reporter, mRNA; actives raise or lower the signal
# Procedure, shortened: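 Transfect HepG2 with MRTUs; treat 24 h; extract RNA; RT with oligo(dT); PCR with reporter-specific primers; 6-FAM primer extension; HpaI digest 2 h at 37 C; capillary electrophoresis. Fit vs DMSO, bidirectional.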
# [5] = ATG_Sox_CIS: Attagene CIS-FACTORIAL HepG2 Assay for human SRY-box transcription factor (SOX) (AID 2282960); details: HepG2 Attagene cis-factorial SOX reporter, mRNA; actives raise or lower the signal
# Procedure, shortened: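 Fluorescence-labelled cDNA fragments from reporter transcripts, sized by CE, give the signal. Cells: HepG2, transiently transfected with cis-regulated reporter units. Exposure 24 h; DMSO negative control; bidirectional curve fitting.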
# [6] = molecular target: Transcription factor Sp1 (Homo sapiens) (UniProt P08047); experiment: ATG_Sp1_CIS: Attagene CIS-FACTORIAL HepG2 Assay for human Specificity Protein 1 (Sp1) (AID 2282961); details: HepG2 Sp1 cis-reporter transcription, actives raise or lower the signal
# Sequence of Transcription factor Sp1 (Homo sapiens) (P08047 whole entry, looked up): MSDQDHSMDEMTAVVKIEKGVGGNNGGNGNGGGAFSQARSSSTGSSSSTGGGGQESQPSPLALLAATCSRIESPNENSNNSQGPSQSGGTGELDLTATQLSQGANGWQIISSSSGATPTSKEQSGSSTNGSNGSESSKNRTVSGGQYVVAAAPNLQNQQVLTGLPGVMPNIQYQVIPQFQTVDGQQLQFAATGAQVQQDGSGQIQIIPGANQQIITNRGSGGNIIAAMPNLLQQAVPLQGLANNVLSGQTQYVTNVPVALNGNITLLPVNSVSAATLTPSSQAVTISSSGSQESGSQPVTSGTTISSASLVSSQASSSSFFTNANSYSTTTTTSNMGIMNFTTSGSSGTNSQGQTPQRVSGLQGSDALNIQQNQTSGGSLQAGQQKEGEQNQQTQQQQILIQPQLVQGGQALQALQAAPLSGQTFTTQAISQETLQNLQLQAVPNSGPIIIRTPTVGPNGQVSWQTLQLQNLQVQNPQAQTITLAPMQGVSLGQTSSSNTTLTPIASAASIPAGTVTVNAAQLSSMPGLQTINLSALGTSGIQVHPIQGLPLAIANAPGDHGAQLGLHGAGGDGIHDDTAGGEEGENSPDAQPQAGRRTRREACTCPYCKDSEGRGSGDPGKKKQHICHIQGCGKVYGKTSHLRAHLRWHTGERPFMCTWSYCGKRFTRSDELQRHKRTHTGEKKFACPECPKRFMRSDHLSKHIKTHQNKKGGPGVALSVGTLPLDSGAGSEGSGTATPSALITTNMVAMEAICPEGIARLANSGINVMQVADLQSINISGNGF
# Procedure, shortened: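 Chemicals are dosed onto HepG2 cells transfected with multiple cis-promoter reporter constructs, and after 24 h reporter RNA is reverse-transcribed, PCR-amplified and resolved by capillary electrophoresis for fluorescence quantitation; activity is scored up or down against DMSO.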
# [7] = ATG_SREBP_CIS: Attagene CIS-FACTORIAL HepG2 Assay for human Sterol Regulatory Element Binding (SREBP) (AID 2282962); details: HepG2 Attagene cis-factorial SREBP reporter, mRNA; actives raise or lower the signal
# Procedure, shortened: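 Twenty-four hours after chemical dosing of transfected HepG2 cultures, reporter RNA was converted to cDNA, amplified, end-labelled with 6-FAM and resolved by capillary electrophoresis. Responses were fitted relative to DMSO.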
# [8] = molecular target: Signal transducer and activator of transcription 3 (Homo sapiens) (UniProt P40763); experiment: ATG_STAT3_CIS: Attagene CIS-FACTORIAL HepG2 Assay for human Signal Transducer and Activator of Transcription 3 (STAT3) (AID 2282963); details: HepG2, Attagene cis-factorial STAT3 reporter transcription; actives raise or lower the signal
# Sequence of Signal transducer and activator of transcription 3 (Homo sapiens) (P40763 whole entry, looked up): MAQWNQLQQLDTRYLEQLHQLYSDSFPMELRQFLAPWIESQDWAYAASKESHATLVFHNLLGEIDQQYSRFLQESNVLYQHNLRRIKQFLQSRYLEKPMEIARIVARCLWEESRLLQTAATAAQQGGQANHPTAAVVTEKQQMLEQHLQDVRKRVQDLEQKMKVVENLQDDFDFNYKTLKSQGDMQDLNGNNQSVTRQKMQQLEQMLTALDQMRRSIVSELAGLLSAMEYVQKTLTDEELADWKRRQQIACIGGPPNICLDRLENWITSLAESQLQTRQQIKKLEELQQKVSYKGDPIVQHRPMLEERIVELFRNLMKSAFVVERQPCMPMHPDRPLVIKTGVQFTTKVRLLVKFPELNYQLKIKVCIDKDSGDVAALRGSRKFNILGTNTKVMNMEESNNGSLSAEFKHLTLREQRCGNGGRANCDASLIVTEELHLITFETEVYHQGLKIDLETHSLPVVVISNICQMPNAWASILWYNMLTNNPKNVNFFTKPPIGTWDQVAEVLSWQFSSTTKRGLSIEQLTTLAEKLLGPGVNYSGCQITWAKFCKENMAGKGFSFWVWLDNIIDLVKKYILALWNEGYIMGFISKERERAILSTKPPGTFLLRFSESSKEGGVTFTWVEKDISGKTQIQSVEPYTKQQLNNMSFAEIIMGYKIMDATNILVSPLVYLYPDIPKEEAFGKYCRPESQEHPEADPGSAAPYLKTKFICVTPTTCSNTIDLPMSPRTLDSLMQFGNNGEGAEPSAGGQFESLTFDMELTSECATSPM
# Procedure, shortened: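 HepG2 cells transiently transfected with multiple cis-element-driven reporter units report endogenous transcription factor activity. After 24 h compound exposure, reporter mRNA is measured by RT-PCR, 6-FAM labelling, HpaI digestion and capillary electrophoresis. Fitted bidirectionally versus DMSO.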
# [9] = ATG_TA_CIS: Attagene CIS-FACTORIAL HepG2 Assay for human TA Basal Promoter (AID 2282964); details: HepG2 Attagene CIS-factorial TA basal promoter reporter; actives raise or lower the signal
# Procedure, shortened: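 Transient MRTU transfection of HepG2 preceded 24 h compound exposure. Reporter mRNA levels were then read by RT-PCR with capillary electrophoresis, and this background-control endpoint was fitted bidirectionally to DMSO.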
# [10] = ATG_TCF_b_cat_CIS: Attagene CIS-FACTORIAL HepG2 Assay for human T-Cell-Factor with beta-catenin (TCF/b-cat) (AID 2282965); details: HepG2 TCF/beta-catenin cis-reporter transcription, actives raise or lower the signal
# Procedure, shortened: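 Cells of the HepG2 line carry transiently transfected reporter units whose promoters respond to endogenous factors. Twenty-four hours post-dosing, reporter mRNA induction is measured by fluorescent RT-PCR and capillary electrophoresis, with DMSO as baseline.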
# [11] = ATG_TAL_CIS: Attagene CIS-FACTORIAL HepG2 Assay for human TAL Basal Promoter (AID 2282966); details: HepG2 Attagene cis-factorial TAL promoter reporter; actives raise or lower the signal;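 note: background control endpoint measuring basal TAL promoter reporter mRNA not a specific factor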
# Procedure, shortened: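 HepG2 cells transiently transfected with multiplexed cis-promoter reporter units, dosed 24 h. Reporter mRNA quantified by RT-PCR, 6-FAM labelling, HpaI digestion and capillary electrophoresis; TAL basal promoter serves as background control, fitted bidirectionally versus DMSO.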
# [12] = ATG_TGFb_CIS: Attagene CIS-FACTORIAL HepG2 Assay for human Transforming Growth Factor (TGF) (AID 2282967); details: HepG2 Attagene CIS TGFb reporter, mRNA transcription; actives raise or lower the signal
# Procedure, shortened: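 After a 24-hour incubation with compound, transfected HepG2 cells were lysed for RNA; reporter cDNA was amplified, fluorescently end-labeled and separated by CE. DMSO served as baseline for bidirectional fits.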
# [13] = ATG_VDRE_CIS: Attagene CIS-FACTORIAL HepG2 Assay for human Vitamin D Receptor Element (VDRE) (AID 2282968); details: HepG2 VDRE cis-reporter transcription, actives raise or lower the signal
# Procedure, shortened: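 Transiently transfected HepG2 cells carrying cis-regulated reporter transcription units were exposed for 24 h. Reporter mRNA was measured by RT-PCR with fluorescent labelling and capillary electrophoresis, and fitted in both directions against DMSO.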
# [14] = molecular target: Nuclear receptor subfamily 1 group I member 3 (Homo sapiens) (UniProt Q14994); experiment: ATG_CAR_TRANS: Attagene TRANS-FACTORIAL HepG2 Assay for human Constitutive Androstane Receptor (CAR) (AID 2282969; active = hit-call score of the fitted dose curve at least 0.9, where 1 is the maximum;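 note: activators raise reporter mRNA above DMSO so AC50 marks induction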); details: HepG2 Attagene TRANS-FACTORIAL CAR reporter
# Sequence of Nuclear receptor subfamily 1 group I member 3 (Homo sapiens) (Q14994 whole entry, looked up, the tested form may be a part): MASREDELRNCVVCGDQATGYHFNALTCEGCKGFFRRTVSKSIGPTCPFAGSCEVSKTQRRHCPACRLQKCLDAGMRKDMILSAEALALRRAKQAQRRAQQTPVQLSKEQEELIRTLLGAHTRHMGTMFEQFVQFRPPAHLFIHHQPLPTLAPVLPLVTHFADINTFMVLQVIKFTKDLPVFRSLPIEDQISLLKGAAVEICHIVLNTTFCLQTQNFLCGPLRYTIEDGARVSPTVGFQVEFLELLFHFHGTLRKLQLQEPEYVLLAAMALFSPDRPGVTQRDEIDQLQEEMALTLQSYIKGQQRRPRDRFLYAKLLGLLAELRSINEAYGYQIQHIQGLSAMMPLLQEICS
# Procedure, shortened: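 HepG2 cells transiently transfected with GAL4-UAS reporter units; TRANS format reads activity of exogenous chimeric NR-Gal4 protein. After 24 h dosing, reporter mRNA quantified by RT-PCR, 6-FAM labelling and capillary electrophoresis; gain of signal fitted against DMSO.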
# [15] = molecular target: X-box-binding protein 1 (Homo sapiens) (UniProt P17861); experiment: ATG_Xbp1_CIS: Attagene CIS-FACTORIAL HepG2 Assay for human X-box Binding Protein 1 (XBP1) (AID 2282972); details: HepG2 XBP1 cis-element reporter, Attagene multiplex; actives raise or lower the signal
# Sequence of X-box-binding protein 1 (Homo sapiens) (P17861 whole entry, looked up): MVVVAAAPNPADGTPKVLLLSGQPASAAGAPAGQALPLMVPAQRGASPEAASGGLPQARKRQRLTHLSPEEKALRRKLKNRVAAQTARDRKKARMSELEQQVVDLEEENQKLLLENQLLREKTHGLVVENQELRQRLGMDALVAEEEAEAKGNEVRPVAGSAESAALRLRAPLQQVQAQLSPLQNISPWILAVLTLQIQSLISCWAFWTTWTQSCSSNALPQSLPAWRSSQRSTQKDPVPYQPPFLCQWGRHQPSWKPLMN
# Procedure, shortened: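 After a 24-hour chemical exposure of HepG2 cells carrying cis-regulated reporters, reporter mRNA levels are assessed. Quantification uses RT-PCR, 6-FAM labelling and capillary electrophoresis. Gain- or loss-of-signal is fitted against DMSO.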
# [16] = ATG_M_19_TRANS: Attagene TRANS-FACTORIAL HepG2 Assay for M19 Transcription Factor (Internal Marker) (AID 2282974; active = hit-call score of the fitted dose curve at least 0.9, where 1 is the maximum); details: HepG2 Attagene TRANS-FACTORIAL M19 internal marker reporter
# Procedure, shortened: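 Multiplexed TRANS format: HepG2 liver cells bearing transient GAL4-UAS reporter units, chemical treatment 24 h, reporter transcripts quantified by RT-PCR plus capillary electrophoresis. DMSO defines baseline.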
# [17] = ATG_GAL4_TRANS: Attagene TRANS-FACTORIAL HepG2 Assay for GAL4 (Internal Marker) (AID 2282976; active = hit-call score of the fitted dose curve at least 0.9, where 1 is the maximum); details: HepG2 Attagene TRANS GAL4 internal marker reporter
# Procedure, shortened: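 Background-control readout: GAL4-UAS reporter transcript in transiently transfected HepG2 cells after 24 h compound exposure. Measured by RT-PCR, 6-FAM primer extension, HpaI digest and capillary electrophoresis; gain-of-signal fit versus DMSO.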
# [18] = molecular target: Estrogen receptor (Homo sapiens) (UniProt P03372); experiment: ATG_ERa_TRANS: Attagene TRANS-FACTORIAL HepG2 Assay for human Estrogen Receptor alpha (ERa) (AID 2282970; active = hit-call score of the fitted dose curve at least 0.9, where 1 is the maximum); details: HepG2 Attagene TRANS ERa GAL4 reporter, mRNA
# Sequence of Estrogen receptor (Homo sapiens) (P03372 whole entry, looked up, the tested form may be a part): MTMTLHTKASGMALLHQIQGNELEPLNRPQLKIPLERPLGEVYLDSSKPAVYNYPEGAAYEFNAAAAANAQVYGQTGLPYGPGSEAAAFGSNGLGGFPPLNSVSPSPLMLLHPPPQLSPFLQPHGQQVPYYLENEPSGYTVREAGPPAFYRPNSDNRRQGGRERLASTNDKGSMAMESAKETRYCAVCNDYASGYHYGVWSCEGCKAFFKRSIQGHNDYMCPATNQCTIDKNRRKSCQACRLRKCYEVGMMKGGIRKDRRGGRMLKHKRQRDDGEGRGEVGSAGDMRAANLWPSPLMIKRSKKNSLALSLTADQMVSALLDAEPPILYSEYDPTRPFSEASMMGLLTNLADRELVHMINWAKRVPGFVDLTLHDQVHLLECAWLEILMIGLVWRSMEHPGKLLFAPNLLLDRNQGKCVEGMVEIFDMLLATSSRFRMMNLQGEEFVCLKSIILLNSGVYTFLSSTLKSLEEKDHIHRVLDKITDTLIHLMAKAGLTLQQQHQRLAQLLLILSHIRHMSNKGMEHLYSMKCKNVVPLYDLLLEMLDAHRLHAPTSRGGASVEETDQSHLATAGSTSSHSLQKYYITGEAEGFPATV
# Procedure, shortened: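 HepG2 cells transiently transfected with multiplexed GAL4-UAS reporter units read out chimeric NR-Gal4 activity. After 24 h compound exposure, reporter mRNA was quantified by RT-PCR, 6-FAM labeling, HpaI digestion and capillary electrophoresis, relative to DMSO.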
# [19] = ATG_PPRE_CIS: Attagene CIS-FACTORIAL HepG2 Assay for human Peroxisome Proliferator-activated Response Element (PPRE) (AID 2282958); details: HepG2 PPRE cis-element reporter, Attagene transcription factor profiling; actives raise or lower the signal
# Procedure, shortened: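 DMSO served as negative control and baseline for bidirectional curve fitting. Signal came from PPRE-regulated reporter mRNA in HepG2 cells, measured 24 h post-dosing by RT-PCR, 6-FAM primer extension and capillary electrophoresis.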
# [20] = molecular target: Steroid hormone receptor ERR1 (Homo sapiens) (UniProt P11474); experiment: ATG_ERRa_TRANS: Attagene TRANS-FACTORIAL HepG2 Assay for human Estrogen-Related Receptor alpha (ERRa) (AID 2282971; active = hit-call score of the fitted dose curve at least 0.9, where 1 is the maximum); details: HepG2 Attagene TRANS reporter, ERRa transactivation
# Sequence of Steroid hormone receptor ERR1 (Homo sapiens) (P11474 whole entry, looked up, the tested form may be a part): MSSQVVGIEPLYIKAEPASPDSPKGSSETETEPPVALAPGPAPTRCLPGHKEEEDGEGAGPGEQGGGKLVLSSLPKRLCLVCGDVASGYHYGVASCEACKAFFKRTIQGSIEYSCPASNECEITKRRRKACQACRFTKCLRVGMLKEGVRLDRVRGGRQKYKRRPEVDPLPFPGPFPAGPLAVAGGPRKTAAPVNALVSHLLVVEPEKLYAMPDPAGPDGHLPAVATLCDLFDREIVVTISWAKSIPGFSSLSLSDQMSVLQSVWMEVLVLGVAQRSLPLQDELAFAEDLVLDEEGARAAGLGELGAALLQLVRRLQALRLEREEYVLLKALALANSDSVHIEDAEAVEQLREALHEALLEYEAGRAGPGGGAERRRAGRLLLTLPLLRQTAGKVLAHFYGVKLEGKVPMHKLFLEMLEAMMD
# Procedure, shortened: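 HepG2 cells transiently transfected with GAL4-UAS reporter units and chimeric NR-Gal4 constructs; after 24 hour compound incubation, reporter mRNA quantified by RT-PCR, fluorescent labelling and capillary electrophoresis, gain of signal versus DMSO.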
compound,measurement,setting,value
CCC(C)COC(=O)CC(C)C (stereo not drawn),outcome,[1],inactive
same,outcome,[2],inactive
same,outcome,[3],inactive
same,outcome,[4],inactive
same,outcome,[5],inactive
same,outcome,[6],inactive
same,outcome,[7],inactive
same,outcome,[8],inactive
same,outcome,[9],inactive
same,outcome,[10],inactive
same,outcome,[11],inactive
same,outcome,[12],inactive
same,outcome,[13],inactive
same,outcome,[14],inactive
same,outcome,[15],inactive
same,outcome,[16],inactive
same,outcome,[17],inactive
COc1ccc(N)c(C)c1,AC50,[1],181 µM (active)
same,outcome,[2],inactive
same,AC50,[3],27.3 µM (active)
same,outcome,[4],inactive
same,outcome,[5],inactive
same,outcome,[6],inactive
same,outcome,[7],inactive
same,outcome,[8],inactive
same,outcome,[9],inactive
same,AC50,[10],169 µM (active)
same,outcome,[11],inactive
same,outcome,[12],inactive
same,AC50,[13],100 µM (active)
same,outcome,[14],inactive
same,AC50,[18],56.5 µM (active)
same,outcome,[15],inactive
same,outcome,[16],inactive
[O-]/[N+](=N\O)c1ccccc1,outcome,[1],inactive
same,outcome,[2],inactive
same,AC50,[3],26.6 µM (active)
same,outcome,[19],inactive
same,outcome,[5],inactive
same,outcome,[6],inactive
same,outcome,[7],inactive
same,outcome,[8],inactive
same,outcome,[9],inactive
same,outcome,[10],inactive
same,outcome,[11],inactive
same,outcome,[12],inactive
same,outcome,[13],inactive
same,outcome,[14],inactive
same,AC50,[18],42.3 µM (active)
same,outcome,[20],inactive
same,outcome,[15],inactive
Cc1cc(O)c2c(c1)C(=O)c1cc(O)cc(O)c1C2=O,AC50,[1],14.9 µM (active)
same,outcome,[2],inactive
same,outcome,[3],inactive
same,AC50,[19],12 µM (active)
same,outcome,[4],inactive
same,outcome,[5],inactive
same,outcome,[7],inactive
same,outcome,[8],inactive
same,outcome,[9],inactive
same,outcome,[10],inactive
same,outcome,[11],inactive
same,outcome,[12],inactive
same,outcome,[14],inactive
same,outcome,[20],inactive
same,AC50,[15],9.89 µM (active)
CCC(C)(C)C1CCC(OC)CC1 (stereo not drawn),outcome,[1],inactive
same,outcome,[2],inactive
same,AC50,[3],3.33 µM (active)
same,outcome,[4],inactive
same,outcome,[5],inactive
same,outcome,[6],inactive
same,outcome,[7],inactive
same,outcome,[8],inactive
same,outcome,[9],inactive
same,outcome,[10],inactive
same,outcome,[11],inactive
same,outcome,[12],inactive
same,outcome,[13],inactive
same,outcome,[14],inactive
same,AC50,[18],58.7 µM (active)
same,outcome,[15],inactive
same,outcome,[16],inactive
CC(C)(C)c1ccc(S)cc1,outcome,[1],inactive
same,outcome,[2],inactive
same,AC50,[3],6.36 µM (active)
same,outcome,[4],inactive
same,outcome,[5],inactive
same,outcome,[6],inactive
same,outcome,[7],inactive
same,outcome,[8],inactive
same,outcome,[9],inactive
same,outcome,[10],inactive
same,outcome,[11],inactive
same,outcome,[12],inactive
same,outcome,[13],inactive
same,outcome,[14],inactive
same,outcome,[18],inactive
same,outcome,[15],inactive
same,outcome,[17],inactive
CCCCCCCCCCCCN1CCOCC1,outcome,[1],inactive
same,outcome,[2],inactive
same,outcome,[3],inactive
same,outcome,[4],inactive
same,outcome,[5],inactive
same,outcome,[6],inactive
same,outcome,[7],inactive
same,outcome,[8],inactive
same,outcome,[9],inactive
same,outcome,[10],inactive
same,outcome,[11],inactive
same,outcome,[12],inactive
same,AC50,[13],60.6 µM (active)
same,outcome,[14],inactive
same,outcome,[18],inactive
same,outcome,[20],inactive
same,AC50,[15],46.9 µM (active)
same,outcome,[17],inactive
